Laboratory results published in PubChem BioAssay (EPA / NIEHS).
Values joined by “and” are separate entries in the source; they are usually repeats but may differ in a detail not shown here. Identical values can stand only once. Active and inactive are the calls of the source. Rule for the calls: active = hit-call score of the fitted dose curve at least 0.9, where 1 is the maximum; inactive = score below 0.9.

assay: BSK_3C_Proliferation: Cell Proliferation Assessment in the BioMAP Diversity Plus: 3C Assay (AID 2283006); details: primary human endothelial cells (HUVEC);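 for AC50: potency may reflect either rise or fall in cell number versus DMSO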
Method: BSK_3C is a cell-based, multiplexed-readout assay that uses umbilical vein endothelium, a human vascular primary cell, with measurements taken at 24 hours after chemical dosing in a 96-well plate.BSK_3C_Proliferation is an assay component measured in the BSK_3C assay. It measures 0.1% sulforhodamine related to cell proliferation using Sulforhodamine staining technology.Data from the assay component BSK_3C_Proliferation was analyzed into 1 assay endpoint. This assay endpoint, BSK_3C_Proliferation, was analyzed with bidirectional fitting relative to DMSO as the negative control and baseline of activity. Using a type of viability reporter, measures of total protein for gain or loss-of-signal activity can be used to understand the viability at the cellular-level. Furthermore, this assay endpoint can be referred to as a secondary readout, because this assay has produced multiple assay endpoints where this one serves a viability function. To generalize the intended target to other relatable targets, this assay endpoint is annotated to the cell cycle intended target family, where the subfamily is proliferation.
The levels of cell surface (or secreted, indicated by the prefix "s") biomarker endpoints were measured by ELISA. Overt cytotoxicity to cells in confluent adherent cultures (all systems other than the BT system) was assessed by measuring total protein levels using sulforhodamine B (SRB) staining in parallel cultures at the time of biomarker measurements, indicated as SRB endpoints. For proliferation assays for adherent cell types, individual cell types are cultured at sub-confluence and relative cell numbers quantified by SRB staining at time points optimized for each system (48 h: 3C and CASM3C systems; 72 h: BT and HDF3CGF systems; 96 h: SAg system). SRB was performed by staining cells with 0.1% SRB after fixation with 10% TCA and reading wells at 560 nm.Viability and proliferation of PBMC (T cells) was quantified by Alamar Blue reduction for the SAg and BT systems. For PBMC viability (referred to as PBMC Cytotoxicity within the assay endpoint names), cells were plated (75,000/well in a 96-well plate) and then chemical samples added for 1 h before addition of activators, SEB and TSST-1 (20 ng/mL final concentration each). Cells were incubated for 90 h. Then, Alamar Blue (20 uL/well) (Invitrogen, Cat DAL1100) was added for 6 h, and the plates were read with a fluorescence microplate reader at 546/580 nm (excitation/emission). For PBMC proliferation, cells were plated and activated as above but incubated for only 16 h prior to addition of Alamar Blue. Plates were read after 6 h.

| Compound | outcome | AC50 |
| --- | --- | --- |
| CC(Oc1cccc(Cl)c1)C(=O)O (stereo not given) | inactive |  |
| CCCCOC(=O)c1ccccc1C(=O)O | inactive |  |
| CCCCOC(=O)[C@@H](C)Oc1ccc(Oc2ccc(C#N)cc2F)cc1 | inactive |  |
| Cc1ccn2nc(S(=O)(=O)Nc3c(F)cccc3F)nc2n1 | inactive |  |
| CSc1nnc(C(C)(C)C)c(=O)n1N | inactive |  |
| Nc1nc(N)nc(NC2CC2)n1 | inactive |  |
| CCCSP(=O)(OCC)Oc1ccc(Br)cc1Cl (stereo not given) |  | 27.4 µM (active) |
| CNC(=O)Oc1cccc2c1OC(C)(C)O2 | inactive |  |
| C=C(C)[C@H]1Cc2c(ccc3c2O[C@@H]2COc4cc(OC)c(OC)cc4[C@@H]2C3=O)O1 |  | 1.36 µM (active) |
| Cc1nn(-c2cc(NS(C)(=O)=O)c(Cl)cc2Cl)c(=O)n1C(F)F | inactive |  |
| CCOP(=S)(OCC)OC(Cl)C(Cl)(Cl)Cl (stereo not given) |  | 32.1 µM (active) |
| CCNc1nc(Cl)nc(NC(C)(C)C#N)n1 | inactive |  |
| CCOC(=O)COc1cc(-c2nn(C)c(OC(F)F)c2Cl)c(F)cc1Cl |  | 15.5 µM (active) |
| CC1(C(=O)Nc2ccc(O)c(Cl)c2Cl)CCCCC1 | inactive |  |
| N#CSCSC#N |  | 2.07 µM (active) |
| CCOP(=O)(SC(C)CC)N1CCSC1=O (stereo not given) | inactive |  |
| CC[C@H](C)[C@H]1O[C@]2(C=C[C@@H]1C)C[C@@H]1C[C@@H](C/C=C(\C)[C@@H](O[C@H]3C[C@H](OC)[C@@H](O[C@H]4C[C@H](OC)[C@@H](NC)[C@H](C)O4)[C@H](C)O3)[C@@H](C)/C=C/C=C3\CO[C@@H]4[C@H](O)C(C)=C[C@@H](C(=O)O1)[C@]34O)O2 |  | 1.68 µM (active) |
| CON=C(C(=O)OC)c1ccccc1CON=C(C)c1cccc(C(F)(F)F)c1 |  | 1.58 µM (active) |
| COP(=O)(OC)C(O)C(Cl)(Cl)Cl (stereo not given) | inactive |  |
| CC(C)=CC1C(C(=O)OCN2C(=O)C3=C(CCCC3)C2=O)C1(C)C (stereo not given) |  | 15.6 µM (active) |

| Compound | outcome | AC50 |
| --- | --- | --- |
| CCC(CC)Nc1c([N+](=O)[O-])cc(C)c(C)c1[N+](=O)[O-] |  | 29.2 µM (active) |
| CN(C)C(=O)Nc1cccc(C(F)(F)F)c1 | inactive |  |
| CCCCN(CC)c1c([N+](=O)[O-])cc(C(F)(F)F)cc1[N+](=O)[O-] |  | 31.6 µM (active) |
| CCC(=O)Nc1ccc(Cl)c(Cl)c1 | inactive |  |
| CCOP(=S)(OCC)Oc1ccc([N+](=O)[O-])cc1 | inactive |  |
| COP(=O)(OC)OC(Br)C(Cl)(Cl)Br (stereo not given) |  | 16 µM (active) |
| O=[N+]([O-])c1cc(C(F)(F)F)c(Cl)c([N+](=O)[O-])c1Nc1ncc(C(F)(F)F)cc1Cl |  | 589 nM (active) and 1.47 µM (active) |
| C[Si](Cn1cncn1)(c1ccc(F)cc1)c1ccc(F)cc1 | inactive |  |
| Cc1cc(C2CC2)nc(Nc2ccccc2)n1 |  | 15.8 µM (active) |
| COc1ccc(C(=CC(=O)N2CCOCC2)c2ccc(Cl)cc2)cc1OC | inactive |  |
| CCOC(=O)CC(SP(=O)(OC)OC)C(=O)OCC (stereo not given) | inactive |  |
| CCOP(=O)(NC(C)C)Oc1ccc(SC)c(C)c1 (stereo not given) | inactive |  |
| CC1=NNC(=O)N(/N=C/c2cccnc2)C1 | inactive |  |
| CC(C)N(C(=O)SCC(Cl)=C(Cl)Cl)C(C)C |  | 34.7 µM (active) |
| CSC1=N[C@@](C)(c2ccccc2)C(=O)N1Nc1ccccc1 |  | 18.9 µM (active) |
| CCOP(=S)(Oc1cnc(C(C)(C)C)nc1)OC(C)C (stereo not given) |  | 33.3 µM (active) |
| C#CC(C)(C)NC(=O)c1cc(Cl)cc(Cl)c1 | inactive |  |
| CCCCSP(=O)(SCCCC)SCCCC |  | 29.5 µM (active) |
| Nc1c(Cl)cc([N+](=O)[O-])cc1Cl | inactive |  |
| CCOP(=O)(OCC)Oc1cc(C)nc(C(C)C)n1 | inactive |  |
